Screen size: about 330,000 compounds; about 1,900 (0.58%) were called active. Roughly 4% stayed inconclusive and do not appear here. Only a sample is shown. Results with a measured potency or affinity are listed apart. Unmarked numbers belong to inactive results. Cut-off read from the data, not from the text of the source: inconclusive = inhibition above about 70% without an active follow-up result; inactive = below that.
test: M. tuberculosis growth inhibition, HTS (AID 449762);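 note: bacterial growth assessed after seven days of incubation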; details: M. tuberculosis H37Rv growth inhibition, 7H9 media; at 25 µM; stronger effect = higher value

Compound	inhibition [%]
COc1ccc(C(=O)NNC(=O)c2ccc(S(=O)(=O)N3CCOCC3)cc2)cc1	0.01
CCCN1C(=O)C2(SC(NC(C)=O)=NN2C(C)=O)c2cc(C)ccc21 (stereo unspecified)	-6.76
COc1cc(F)ccc1S(=O)(=O)N1CCN(C23CC4CC(CC(C4)C2)C3)CC1	9.71
COc1ccc(OC)c(S(=O)(=O)N2CCN(C34CC5CC(CC(C5)C3)C4)CC2)c1	2.72
Oc1[nH]c2ccc(Br)cc2c1N=NC(=S)N1CCOCC1	7.05
NC(=S)N=Nc1c(O)[nH]c2ccccc12	-9.66
CCc1ccc(NC(=O)c2cc(CC(C)C)on2)cc1	4.83
CCCc1cc(C(=O)Nc2ccc(C(C)=O)cc2)no1	29.9
CCOc1ccc(C(=S)N2CCN(C)CC2)cc1	-1.09
CCc1nc(C)cn1S(=O)(=O)c1cc(Cl)c(OC)cc1Cl	-6.76
CCN(CC)C(=O)c1ccc2c(c1)N(Cc1ccccc1)C(=O)CS2=O (stereo unspecified)	0.11
Cc1ccc(C(=O)Nc2cccc(C(F)(F)F)c2)cc1NC(=O)c1nccn1C	-2.57
CC(=O)c1ccccc1NC(=O)COC(=O)CCC1CCCC1	9.67
CC(C)/C=C1\CC/C(=C\c2cccnc2)C1=O	11
O=C1/C(=C/c2cccnc2)CC/C1=C\c1cccnc1	-0.97
COc1cc(/C=C/C(=O)OC(C)C(=O)Nc2ccc(Cl)cn2)ccc1OC(F)F (stereo unspecified)	28.3
COc1ccc(Nc2nc(Cl)nc(NCc3ccco3)n2)c(OC)c1	-5.12
Cc1noc(NS(=O)(=O)c2ccc(NC(=O)/C=C/c3ccc(C(C)C)cc3)cc2)c1C	-12.3
CCN(CC)c1ccc(C=C2C(=O)N(C)C(=S)N(C)C2=O)o1	1.5
CC(C)N1C(=O)S/C(=C\c2ccc(-c3ccc(Cl)c(C(=O)O)c3)o2)C1=O	4.73
NC(=O)CN1CCCC1c1ccc2c(c1)OCCO2 (stereo unspecified)	-1.31

Compound	inhibition [%]
CC(=O)c1ccc(OCC(=O)N2CCCC2c2ccc3c(c2)OCCCO3)cc1 (stereo unspecified)	-12.4
CCc1nnc(NC(=O)CN2CCN(Cc3cccc(F)c3)CC2)s1	13.7
COc1ccc(NS(=O)(=O)c2cccc(C(=O)NCc3ccccn3)c2)cc1	-5.64
O=C(CCn1cnnn1)Nc1ccc(Cl)cc1Cl	-5.53
O=C(CN1CCCC1)Nc1ccc([N+](=O)[O-])cc1	4.32
O=C(CN1CCCCC1)Nc1nnc(-c2ccccc2)s1	5.25
O=C(OCC(=O)N1CCCC1)c1ccc(Cl)c([N+](=O)[O-])c1	-6.77
COc1ccccc1N1CCN(c2ccc(Cl)nn2)CC1	0.36
COc1ccccc1N1CCN(c2ccc3ccccc3n2)CC1	1.84
CCCNC(=O)NC(=O)COC(=O)c1cccc(NS(=O)(=O)c2ccc(F)c(F)c2)c1	5.38
CC1(C2CC2)NC(=O)N(CC(=O)N2CCN(c3ccccc3)CC2)C1=O (stereo unspecified)	-0.6
Nc1nc(-c2ccco2)nn1C(=O)CCc1ccccc1	6.17
CC(=O)c1ccc(NC(=O)C2=CC(c3cccs3)=NS(=O)(=O)N2C)cc1	2.16
O=c1[nH]c(Nc2ccccc2)cc2ccccc12	0.07
CC(=O)Nc1ccc(NC2=CC(=O)c3ccccc3C2=O)cc1	3.89
O=c1[nH]c(Nc2ccc(F)cc2)cc2ccccc12	-14.1
NS(=O)(=O)c1ccc(NC2=CC(=O)C(=O)c3ccccc32)cc1	11.2
COC(=O)CN(c1ccc(C)cc1)S(=O)(=O)c1c(C)[nH]c(=O)[nH]c1=O	-6.71
C=CCSc1nnc(NC(=O)c2ccc(N3CCCC3=O)cc2)s1	-1.46
C=CC[C@H](CC(=O)NCCO)C(=O)NC[C@@H](OC(=O)[C@@H](CC=C)CC(=O)OC(C)(C)C)c1ccccc1	-4.9
Cc1cc(N2CCN(c3ccc([N+](=O)[O-])c4cccnc34)CC2)c2ccccc2n1	-7.93

Compound	inhibition [%]
Cc1ccc(S(=O)(=O)N2CCN(c3ccc(C(F)(F)F)cc3[N+](=O)[O-])CC2)cc1	16
CCC1(CC)C(=O)N(Cc2ccccc2)C(=O)N(Cc2ccccc2)C1=O	-1.75
CCN(c1ccccc1)S(=O)(=O)c1ccc(OC)c(NC(=O)Cc2ccccc2OC)c1	-3.76
CCN(CCNC(=O)C1CC(=O)N(CCc2ccccc2)C1)c1ccccc1 (stereo unspecified)	-5.61
COc1cccc(/C=N/NC(=S)NC2CC3CC2C2C=CCC32)c1O (stereo unspecified)	-6.6
CCOc1ccc(/C=N/NC(=S)NC2CC3CC2C2C=CCC32)cc1 (stereo unspecified)	7.16
CC1CCCCC12NC(=O)N(CC(=O)NNC(=O)c1ccc(Br)cc1)C2=O (stereo unspecified)	1.45
CCSc1nnc(NC(=O)CSC2=NN3CCCC(=O)N=C3S2)s1	2.54
CN(c1cccc(NC(=O)Cc2ccccc2)c1)S(C)(=O)=O	5.18
O=C(NC(C(=O)N/N=C/c1ccncc1)c1n[nH]c(=O)c2ccccc12)c1ccccc1 (stereo unspecified)	2.1
O=C(NC(C(=O)N/N=C/c1ccccc1)c1n[nH]c(=O)c2ccccc12)c1ccccc1 (stereo unspecified)	2.9
COc1ccc(CC(=O)Nc2ccccc2N2CCCC2)cc1	0.8
Cc1ccc(C2CC(=O)C=C(O)C2)cc1 (stereo unspecified)	9.89
COc1ccc(CNC(=O)NCCc2c[nH]c3ccccc23)cc1	9.15
CSc1ccccc1NC(=O)COc1nsnc1N1CCOCC1	2.19
Cc1cccc(NC(=O)CSc2nc(N)c(NC(=O)c3ccccc3F)c(=O)[nH]2)c1	-17.1
COC(=O)c1ccc2[nH]c(C(C)(C)O)c(C)c2c1	-3.19
COc1ccc(C2=NN3C(C2)c2ccccc2OC3c2cccs2)cc1 (stereo unspecified)	-3.24
c1ccc(C2Oc3ccccc3C3CC(c4cccs4)=NN32)cc1 (stereo unspecified)	-7.12

From PubChem BioAssay AID449762 (Southern Research Specialized Biocontainment Screening …, 2010)
